Our source for the composite z-score and z-score values is PubChem BioAssay.

Test [1] has as its system Human papillomavirus type 1a protein E7 (residues 44-93). Kind of test: small molecules binding HPV E7 44-93 – biochemical, small-molecule microarray, residues 44-93, 635 nm fluorescence, primary screen (AID 1108).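 Also: E7 fragment applied at 1 µg/mL in TBST for 1 h at 4 C; score combines spot fluorescence with its signal to noise ratio.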 Conditions: fluorescence 635 nm, higher = more signal.
The nature of test [2]: hepatitis C replication reporter changes, two-sided – Huh7 cells, luciferase reporter, HCV replication inhibitor project, primary screen (AID 1109).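 Also: huh7 hepatoma cells harbouring a luciferase neomycin HCV replicon reporter; luciferase luminescence as measure of HCV replicon replication; test concentration not given here.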 Conditions: Huh7 HCV replicon luciferase reporter, 48 h; higher = more signal. On the technique in general: A reporter such as luciferase makes a cellular process visible.
The target in test [3] is Left-right determination factor 2 (Homo sapiens) (UniProt O00292). Put plainly: small molecules binding LEFTY2 protein – biochemical, small-molecule microarray, 635 nm fluorescence scan, primary screen (AID 1110). Conditions: higher = more signal.
Sequence of Left-right determination factor 2 (Homo sapiens) (O00292 whole entry, looked up): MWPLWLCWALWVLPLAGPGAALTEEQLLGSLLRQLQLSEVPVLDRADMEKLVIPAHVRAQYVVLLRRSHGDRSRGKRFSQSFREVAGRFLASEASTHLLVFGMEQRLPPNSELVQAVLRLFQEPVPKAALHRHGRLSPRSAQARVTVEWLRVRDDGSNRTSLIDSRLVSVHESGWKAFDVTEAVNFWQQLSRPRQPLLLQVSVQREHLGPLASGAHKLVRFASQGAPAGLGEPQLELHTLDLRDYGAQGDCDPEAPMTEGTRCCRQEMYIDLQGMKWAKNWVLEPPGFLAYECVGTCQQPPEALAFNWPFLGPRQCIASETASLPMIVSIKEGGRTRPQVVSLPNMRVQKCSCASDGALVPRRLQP
Test [4] has as its target Calmodulin-1 (Homo sapiens) (UniProt P0DP23). Kind of test: small molecules binding calmodulin-1 with EGTA – biochemical, small-molecule microarray, Cy5-labelled CALM1, profiling panel (AID 1111).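 Also: labelled calmodulin applied in Tris saline Tween buffer holding calcium plus EGTA and DTT.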 Conditions: Cy5-CALM1 binding fluorescence, higher = more signal.
Test [5] shares this target. Put plainly: small molecules binding Ca-loaded calmodulin-1 – biochemical, small-molecule microarray, Cy5-labelled CALM1, plus calcium, artefact control for SMM control-protein annotation, profiling panel (AID 1112).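 Also: score merges spot fluorescence with signal to noise from triplicate slides.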 Conditions: Cy5-CALM1 binding fluorescence, higher = more signal.
The nature of test [6]: probe aWnt5a binding to arrayed compounds – biochemical, biotinylated probe, 635/667 nm fluorescence, primary screen (AID 1113).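 Also: score merges 667 nm fluorescence intensity with signal-to-noise per printed feature.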 Conditions: small-molecule microarray, higher = more signal.
Test [7] can be described thus: probe aShh binding to arrayed compounds – biochemical, biotinylated probe, 635/667 nm fluorescence, primary screen (AID 1114).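 Also: probe is biotin-labelled aShh protein from a stem cell growth factor screen; measures binding of labelled protein to compounds printed on the slide; score merges feature fluorescence at 667 nm with signal-to-noise.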 Conditions: small-molecule microarray, higher = more signal.
Test [8] is described as follows: probe aNog binding to arrayed compounds – biochemical, biotinylated probe, 635/667 nm fluorescence, primary screen (AID 1115).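 Also: probe is biotinylated aNog protein used at 0.15 µg/mL for 1 h at 4 C; z-score combines 667 nm fluorescence of each spot with its signal to noise.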 Conditions: small-molecule microarray, higher = more signal.
For test [9], the target named is Torsin-1A-interacting protein 1 (Homo sapiens) (UniProt Q5JTV8). Kind of test: compound microarray binding of lysate hLAP1 – cell lysate, small-molecule microarray, COS7 lysate, 635/667 nm fluorescence, primary screen (AID 1116). Conditions: 635 nm fluorescence, higher = more signal.
Sequence of Torsin-1A-interacting protein 1 (Homo sapiens) (Q5JTV8 whole entry, looked up): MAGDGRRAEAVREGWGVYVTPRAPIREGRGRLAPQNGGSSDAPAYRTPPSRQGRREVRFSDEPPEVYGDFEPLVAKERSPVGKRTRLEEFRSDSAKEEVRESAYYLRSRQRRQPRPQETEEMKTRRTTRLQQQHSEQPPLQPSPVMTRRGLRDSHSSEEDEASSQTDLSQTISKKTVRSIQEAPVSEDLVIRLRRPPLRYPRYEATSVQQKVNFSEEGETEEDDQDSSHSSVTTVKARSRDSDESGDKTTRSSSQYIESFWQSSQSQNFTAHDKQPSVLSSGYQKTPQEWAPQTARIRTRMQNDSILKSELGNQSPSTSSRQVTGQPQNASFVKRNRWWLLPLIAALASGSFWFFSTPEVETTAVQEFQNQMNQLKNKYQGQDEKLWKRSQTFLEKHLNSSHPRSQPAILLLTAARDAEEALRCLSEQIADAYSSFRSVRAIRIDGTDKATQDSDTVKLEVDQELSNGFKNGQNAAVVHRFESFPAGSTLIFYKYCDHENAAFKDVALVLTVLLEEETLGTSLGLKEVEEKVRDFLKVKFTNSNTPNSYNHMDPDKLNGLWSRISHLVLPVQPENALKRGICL
Test [10] addresses Alpha-bungarotoxin (Bungarus multicinctus) (UniProt P60615). Kind of test: compounds binding labelled alpha-BTX control protein – biochemical, small-molecule microarray, Alexa647 label, 635/667 nm fluorescence, artefact control for SMM control protein annotation, profiling panel (AID 1117). Conditions: alpha-BTX-A647 binding fluorescence, higher = more signal.

Each structure is given as a SMILES string.

Sequence of Alpha-bungarotoxin (Bungarus multicinctus) (P60615 whole entry, looked up): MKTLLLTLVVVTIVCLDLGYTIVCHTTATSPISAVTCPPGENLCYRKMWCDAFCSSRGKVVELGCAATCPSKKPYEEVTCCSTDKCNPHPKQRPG

For `CCOC(=O)NN=C1C[C@@H](O)[C@@H](O)[C@@H]2[C@@H]3C(=O)N(C(C)(C)C)C(=O)[C@@H]3CC[C@H]12`, the composite z-score in test [1] is 0.217; in test [3] it was 0.481; in [4], -0.0749; in test [5] it was -0.913; in test [6] it was 0.0068; in [7], 0.108. In addition, the composite z-score in test [8] was -0.171; in [9] it was 0.0059; in test [10], -0.0211. In test [2], this molecule came in with a z-score of -0.0742.

`COC(=O)[C@H](C)NC(=O)CCC1CC(OC(=O)NCc2ccc3c(c2)OCO3)CC2(CCCC(COC(=O)NCCc3ccccc3OC)O2)O1` (stereo not given in full): the composite z-score in test [1] was 0.776; in test [3], 0.0048; in test [4], -0.173; in test [5], 0.351; in test [6] it was -0.219; in test [7], -0.206. Further, the values for the composite z-score in test [8], in test [9] and in [10] were -0.0653, 0.561 and 0.253, respectively. The z-score in test [2] is -0.941.

Consider `COC(=O)C1=C(C)N(Cc2ccccc2)[C@]23O[C@](C(=O)OC)(C(=O)N2[C@@H]1c1ccccc1)C(C(=O)OC)=C3C(=O)OC`, for which the composite z-score is 1.3 in [1]; 0.88 in test [3]; -0.328 in test [4]; -1.19 in test [5]; -0.0346 in test [6]; -0.138 in test [7]. In addition, the results for the composite z-score in [8], in test [9] and in test [10] were 0.229, 0.569 and -0.129, respectively. In addition, the z-score in test [2] was -2.76.

On to `CCOC(=O)NN=C1C[C@@H](O)[C@@H](O)[C@@H]2[C@@H]3C(=O)N([C@@H](C)c4ccccc4)C(=O)[C@@H]3CC[C@@H]12`, for which the composite z-score in test [1] is 0.207; in test [3], 0.937; in [4], -0.762; in test [5] it was -2.03; in test [6], -0.191; in [7], -0.476. In addition, the composite z-score was -0.12 in test [8], 1.41 in test [9] and -0.778 in test [10]. In test [2], this molecule had a z-score of 0.0672.

With `C#CCCCON=C1C[C@@H](O)[C@@H](O)[C@@H]2[C@@H]3C(=O)N(CC)C(=O)[C@@H]3CC[C@@H]12`, the composite z-score in [1] was 0.431; in test [3], 0.507; in test [4], -0.4; in [5] it was -0.749; in [6], -0.164; in test [7], -0.197. Also, the results for the composite z-score in test [8], in [9] and in [10] were -0.133, 0.586 and 1.27, respectively. The molecule further had a z-score in test [2] of -0.113.

As to `CCN1C(=O)[C@H]2[C@H]3[C@H](O)[C@H](O)CC(=NNC(=O)OCc4ccc(OC)cc4)[C@@H]3CC[C@H]2C1=O`, the composite z-score in [1] is -0.246; in test [3] it was -0.0843; in [4], -0.484; in test [5], -0.732; in test [6], -0.261; in test [7], 0.401. In addition, the values for the composite z-score in test [8], in test [9] and in [10] were -0.272, -0.717 and 0.374, respectively. In test [2], this molecule returned a z-score of -0.193.

For `COC(=O)CC=C[C@@H](C)[C@@H](C=NOCC[C@@H]1C=C[C@H](OC(C)=O)[C@@H](COC(C)=O)O1)OC`, the composite z-score in test [1] is 0.107; in [3] it was 0.589; in test [4], -1; in test [5], -1.78; in [6], -0.0346; in test [7], 0.284. For the same molecule, the composite z-score in test [8] was -0.205; in [9], 0.473; in test [10], -0.484. This molecule also displayed a z-score in test [2] of -0.488.

For `COC(=O)C=CCCc1coc(C=CCNC(=O)OC)n1`, the composite z-score in [1] is 0.565; in [3] it was 0.827; in test [4] it was -0.316; in test [5] it was -1.53; in test [6] it was -0.0346; in [7] it was 0.275. Moreover, the values for the composite z-score in [8], in [9] and in test [10] were -0.255, 0.192 and -0.264, respectively. Moreover, the z-score in [2] is -0.632.

Regarding `CCN1C(=O)[C@H]2[C@H]3[C@H](O)[C@H](O)CC(=O)[C@@H]3CC[C@H]2C1=O`, the composite z-score in test [1] is 0.869; in test [3], 0.685; in test [4], 0.0536; in test [5] it was -0.493; in test [6] it was -0.192; in test [7], -0.138. Further, the composite z-score in test [8] is -0.237; in test [9] it was 0.467; in test [10] it was 0.488. For the same molecule, the z-score in test [2] turned out to be 0.105.

As for `C#CCCCON=C1C[C@@H](O)[C@@H](O)[C@@H]2[C@@H]3C(=O)N(c4ccc(F)cc4F)C(=O)[C@@H]3CC[C@@H]12`, the composite z-score in [1] was 0.184; in test [3], 0.321; in [4], -0.212; in test [5], -0.813; in test [6], -0.197; in test [7], -0.179. Further, the results for the composite z-score in test [8], in test [9] and in test [10] were 0.14, 0.36 and 0.155, respectively. This molecule also came in with a z-score in [2] of 0.296.

For the molecule `O=C(NN=C1C[C@@H](O)[C@@H](O)[C@@H]2[C@@H]3C(=O)N(C[C@@H]4CCCO4)C(=O)[C@@H]3CC[C@@H]12)OCc1ccccc1`, the composite z-score in test [1] is 0.457; in test [3] it was 0.686; in [4], -0.817; in test [5], -1.51; in test [6], -0.243; in test [7], 0.111. The results for the composite z-score in test [8], in test [9] and in test [10] were -0.139, -0.306 and -0.421, respectively. The molecule also returned a z-score in test [2] of 0.246.

For the molecule `CO[C@@H]1COC(=O)CC=C[C@@H](C)[C@H](OC)COC(=O)[C@@H](C)COC(=O)CC=C[C@H]1C`, the composite z-score in test [1] was -0.82; in test [3], 0.889; in test [4], -0.618; in test [5], -1.59; in [6], -0.237; in test [7], -0.0553. The composite z-score was -0.284 in [8], 0.263 in [9] and -0.864 in test [10]. This molecule also gave a z-score in test [2] of 0.0811.

`CCOC(=O)NN=C1C[C@@H](O)[C@@H](O)[C@@H]2[C@@H]3C(=O)N(Cc4ccc5c(c4)OCO5)C(=O)[C@@H]3CC[C@H]12`: the composite z-score in test [1] was 0.581; in test [3] it was -0.0985; in test [4] it was -0.569; in test [5], -0.0188; in [6], -0.129; in test [7], -0.206. Moreover, the results for the composite z-score in [8], in test [9] and in test [10] were -0.177, 1.05 and 0.543, respectively. This molecule also came in with a z-score in [2] of 0.603.

On to `C[C@H]1Cc2c(COc3ccccc3)nc3c(c2CO1)CN(CCOc1ccccc1)CC3`, for which the composite z-score in test [1] was 1.14; in test [3], 0.635; in [4], 0.625; in [5], -0.255; in test [6] it was -0.172; in test [7], 0.0144. For the same molecule, the composite z-score in [8] was -0.502; in test [9], 0.647; in test [10], 0.161. Moreover, the z-score in test [2] was -0.228.

Regarding `CCCNC(=O)OC[C@H]1O[C@H](CCON=Cc2ccc(C(=O)N3[C@H](c4ccc(C)cc4)[C@@H](C)CC[C@H]3C(=O)OC)cc2)C=C[C@@H]1Oc1ccc(OC)cc1`, the composite z-score is 0.993 in test [1]; 0.534 in test [3]; 0.263 in [4]; -0.0711 in test [5]; 0.111 in [6]; -0.493 in [7]. Also, the composite z-score in test [8] was -0.0234; in test [9], 0.943; in test [10], 0.497. In addition, the z-score in test [2] is -1.85.

For `COC(=O)[C@@H]1CC[C@H](C)[C@@H](c2ccc(C)cc2)N1C(=O)c1ccc(C=NO[C@@H](C)c2cn([C@H](CO)Cc3ccccc3)nn2)cc1`, the composite z-score in [1] is 1.3; in test [3], 0.785; in test [4], -0.0062; in test [5], -0.388; in test [6] it was 0.116; in [7], -0.0146. Also, the composite z-score in [8] was -0.0554; in [9], 0.641; in test [10], 0.51. In test [2], this molecule returned a z-score of -2.25.
